Experimental data reported in PubChem BioAssay AID1030 (National Center for Advancing Translational Sciences (NCATS), 2008).
Out of some 220,000 compounds screened, about 16,000 (7.3%) were called active. Not shown: some 25% with an inconclusive outcome. Calls follow the shape of the dose curve; as a rule, active = well fitted inhibition curve with a large enough effect (not every such curve was filed as active); inconclusive = small, poorly fitted or top-dose-only effect, or another doubt; inactive = no such curve, though single readings can be large or run the other way. The list comes from a sample in which actives are over-represented; it also holds similar structures and randomly drawn compounds. A call without a number means that no potency is given here.

Biological target: Aldehyde dehydrogenase 1A1 (Homo sapiens) (UniProt P00352)
Assay: qHTS Assay for Inhibitors of Aldehyde Dehydrogenase 1 (ALDH1A1)
Details: Purified ALDH1A1, NADH fluorescence, propionaldehyde substrate; series mostly up to 75.3 µM
Potency is read from the fitted curve at half-maximal effect.

Aldehyde dehydrogenase 1A1 (Homo sapiens), sequence (P00352 whole entry, looked up): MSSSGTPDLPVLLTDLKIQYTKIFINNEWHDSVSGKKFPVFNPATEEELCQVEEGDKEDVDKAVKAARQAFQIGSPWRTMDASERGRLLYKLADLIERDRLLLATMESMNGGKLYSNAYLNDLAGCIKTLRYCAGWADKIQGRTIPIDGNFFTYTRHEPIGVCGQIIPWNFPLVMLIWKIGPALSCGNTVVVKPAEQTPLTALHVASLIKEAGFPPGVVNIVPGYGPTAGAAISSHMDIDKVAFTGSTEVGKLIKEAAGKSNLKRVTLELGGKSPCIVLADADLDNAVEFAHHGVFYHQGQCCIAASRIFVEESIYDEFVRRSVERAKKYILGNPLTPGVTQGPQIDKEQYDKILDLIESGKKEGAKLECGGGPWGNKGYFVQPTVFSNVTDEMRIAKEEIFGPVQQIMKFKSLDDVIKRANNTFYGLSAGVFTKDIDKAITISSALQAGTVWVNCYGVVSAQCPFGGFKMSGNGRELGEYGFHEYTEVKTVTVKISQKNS

| Compound | Potency | activity, negative = inhibition |
| --- | --- | --- |
| Cn1cccc1C(=O)N1CCC[C@@]2(CCN(Cc3nccs3)C2)C1 | inactive |  |
| Cc1cc(C(=O)Nc2ccccc2N2CCOCC2)c2ccccc2n1 | inactive |  |
| CCOc1ccc(-n2cnnn2)cc1S(=O)(=O)N1CCC(C)CC1C (stereo not given) | inactive |  |
| Brc1cc(/C=N/n2cnnc2)oc1Br | inactive |  |
| CCOCCCNC(=O)C(NC(=O)Cc1c[nH]c2ccccc12)c1ccc(OC)cc1 (stereo not given) | inactive |  |
| CCCNC(=O)CN(Cc1ccccc1F)S(=O)(=O)c1ccc(C)cc1 | inactive |  |
| Cc1ccc(C)c(OCC(=O)N2CCN(C(=O)c3ccco3)CC2)c1 | inactive |  |
| CCCCN1C(=O)c2ccc(C(=O)Nc3ccc(S(=O)(=O)N(C)C)cc3)cc2C1=O | 1.78 µM (active) |  |
| O=C(CCc1ccccc1)NCc1cccnc1 | inactive |  |
| CCNC(=O)CC1C(=O)N(c2ccc(F)cc2)C(=O)N1Cc1cccs1 (stereo not given) | inactive |  |
| Cc1nc(NC(=O)CN(C)S(=O)(=O)c2ccc(Cl)cc2)sc1C | inactive |  |
| O=C(CCCc1ccccc1)NCc1ccccc1 | inactive |  |
| COCCNC(=S)Nc1cc(S(=O)(=O)N2CCOCC2)ccc1N1CCCCC1 | 5.01 µM (active) |  |
| O=C(NCc1ccco1)c1ccc(NS(=O)(=O)c2cccc([N+](=O)[O-])c2)cc1 | inactive |  |
| COC(=O)c1ccc(OCC(O)CN(CCO)CC(O)Cn2ccc3ccccc32)cc1 (stereo not given) | inactive |  |
| CC(C)(C)C(=O)CCN1C(=O)C2(OCCO2)c2ccccc21 | inactive |  |
| CNC(=S)N/N=C/c1ccc(N2CCOCC2)s1 | 8.91 µM (active) |  |
| Cc1ccc(-n2c(C)cc(/C=C(\C#N)C(=O)NCC3CCCO3)c2C)cc1 (stereo not given) | 3.16 µM (active) |  |
| C/C(=N\NC(=O)c1ccc(CSc2nc(C)cc(C)n2)cc1)C1CCCCC1 | 3.55 µM (active) |  |
| CCCCC/C=C\CC1OC1CCCCCCCC(=O)O (stereo not given) | inactive |  |
| O=C(CSc1nnc(-c2ccco2)n1CC1CCCO1)c1ccccc1 (stereo not given) | 25.1 µM (active) |  |
| CC(O)CNCCOc1cccc(Oc2ccccc2)c1 (stereo not given) | inactive |  |

| Compound | Potency | activity, negative = inhibition |
| --- | --- | --- |
| C=CCN(c1ccccc1C(=O)NCC(=O)OCC)S(=O)(=O)c1ccc(C)cc1 | inactive |  |
| C/C(=N\Nc1nc(N2CCOCC2)nc(N2CCOCC2)n1)c1ccc([N+](=O)[O-])cc1 | inactive |  |
| CCOC(=O)c1c(NC(=O)c2ccc(N3CCOCC3)c([N+](=O)[O-])c2)sc(C)c1C | inactive |  |
| CCOC(=O)C(=Cc1ccccc1OC)C(=O)OCC | inactive |  |
| O=C(CCCNS(=O)(=O)c1cccc2nsnc12)NCCN1CCN(c2ccccc2F)CC1 | inactive |  |
| CCOC(=O)c1[nH]c2c(c1-c1ccccc1)C(=O)CC(c1ccc(Cl)cc1)C2 (stereo not given) | inactive |  |
| O=C(O)CC(SCC(=O)Nc1ccc(Br)cc1)C(=O)O (stereo not given) | inactive |  |
| CCOc1ccc(NS(=O)(=O)c2ccc(OCC(=O)NCCCOC)cc2)cc1 | inactive |  |
| COc1ccc(-n2nc(C(=O)Nc3cc(OC)c(OC)c(OC)c3)c3ccccc3c2=O)c(OC)c1 | inactive |  |
| C/C(=N/N1CCN(Cc2cccc3ccccc23)CC1)c1cccnc1 | inactive |  |
| Cc1ccc(Nc2c(F)c(F)c(F)c(F)c2C(=O)O)c(C)c1 | inactive |  |
| N/C(=N\OC(=O)CCc1ccccc1)c1cccnc1 | inactive |  |
| O=C1NCC(=O)N(Cc2ccccc2)/C1=C/c1ccccc1 | inactive |  |
| O=C(Nc1cccc2ncccc12)C(Cl)(Cl)Cl | inactive |  |
| Cc1cc(C(=O)CC#N)c(C)n1-c1c(C)n(C)n(-c2ccccc2)c1=O | inactive |  |
| COC(=O)c1ccc(NC(=O)c2cc(Cl)ccc2OC)cc1 | inactive |  |
| COC(=O)c1ccc(NCC(=O)c2ccccc2)cc1 | 11.2 µM (active) |  |
| NC(N)=N/N=C/c1ccc(Cl)c([N+](=O)[O-])c1 | inactive |  |
| CS(=O)(=O)N(CC(=O)N1CCCC1)Cc1ccccc1 | inactive |  |
| O=C(COC(=O)c1ccc(O)cc1)Nc1nccs1 | inactive |  |
| O=C(NCc1ccc2c(c1)OCO2)c1ccc2c(c1)C(=O)N(CC1CCCO1)C2=O (stereo not given) | 1.58 µM (active) |  |
| Cc1ccnc(-n2sc3ccccc3c2=O)n1 | 1.26 µM (active) |  |

| Compound | Potency | activity, negative = inhibition |
| --- | --- | --- |
| COc1ccc(OC)c(S(=O)(=O)Nc2ccccc2F)c1 | inactive |  |
| CC1=CC(C)(C)NC(=S)N1c1ccccc1 | inactive |  |
| COC(=O)c1sccc1NC(=O)CCC1CCCC1 | inactive |  |
| COc1ccc(OCc2cn3c(C)cc(C)nc3n2)cc1 | inactive |  |
| COc1ccc2occ(C(=O)c3ccc(N=C(C)N(C)C)cc3)c2c1 | inactive |  |
| CCCC1NC(=S)NC(C)=C1C(C)=O (stereo not given) | inactive |  |
| CCC(C)NC(=O)c1ccccc1NC(=O)c1ccccc1N(C)S(C)(=O)=O (stereo not given) | inactive |  |
| COc1ccc(NC(=O)CCNS(=O)(=O)c2ccc3c(c2)c(=O)n(C)c(=O)n3C)cc1OC | inactive |  |
| COC(=O)c1nc(NC(=O)c2ccc(C(C)(C)C)cc2)n[nH]1 | inactive |  |
| CNCC(O)CN1CCN(c2ccccc2OC)CC1 (stereo not given) | inactive |  |
| COc1ccc(C2=CC(c3cccc(OC)c3)n3nnnc3N2)cc1 (stereo not given) | inactive |  |
| CC(C)(C)OC(=O)N/N=C/c1cn(-c2ccccc2)nc1-c1cccnc1 | inactive |  |
| Cc1cc(=O)[nH]c(SCC(=O)N2c3ccccc3CC2C)n1 (stereo not given) | inactive |  |
| O=C(/C=C/c1ccccc1)c1ccccc1O | inactive |  |
| N=C(N)SCc1cccc2ccccc12 | inactive |  |
| COc1cc(/C=N/NC(=S)Nc2cccnc2)cc(OC)c1O | inactive |  |
| Cc1ccc(-c2noc(CN3CCN(Cc4ccccc4)CC3)n2)cc1 | 28.2 µM (active) |  |
| CCSC1=NCCN1C(=O)c1ccc(S(=O)(=O)N(CC)CC)cc1 | inactive |  |
| OCC1(CCc2ccccc2)CCN(Cc2ccc3nsnc3c2)CC1 | 8.91 µM (active) |  |
| O=C(O)C[C@@H]1NC(=O)[C@H](Cc2ccccc2)NC1=O | inactive |  |
| Cc1cc(C)c2c(-n3cccc3)c(NC(=O)OCc3ccccc3)sc2n1 | inactive |  |
| Clc1ccc(CN2CCN(/N=C/c3cccnc3)CC2)cc1 | inactive |  |

| Compound | Potency | activity, negative = inhibition |
| --- | --- | --- |
| COc1ccc(CCNC(=O)c2cc3sccc3n2C)cc1OC | inactive |  |
| COc1ccc(Cl)cc1N(CC(=O)N1CCCCC1)S(C)(=O)=O | inactive |  |
| CCC1CCCCN1S(=O)(=O)Cc1ccccc1Cl (stereo not given) | inactive |  |
| COc1ccc2c(c1)O[C@@H](c1ccc3c(c1)OCO3)[C@H](OC(=O)NCCc1ccc(OC)c(OC)c1)C2=O | inactive |  |
| CC(CNC(=O)c1ccc(N)cc1)NC(=O)c1ccc(N)cc1 (stereo not given) | inactive |  |
| COc1cc(NC(=S)NNC(=O)CC(C)C)c(OC)cc1Cl | 25.1 µM (active) |  |
| C/C(=N/OC(=O)c1cccc(C(F)(F)F)c1)c1cnccn1 | inactive |  |
| Cc1cc(/C=C(/C#N)C(=O)Nc2ccc(Cl)cc2)c(C)n1-c1cccnc1 | inactive |  |
| COC(=O)C1=C(C(=O)OC)[C@@H]2N(C)c3ccccc3[C@@]23C[C@@H](C(=O)OC)N(C(C)=O)C3=N1 |  | 3.72% [at 13.5 µM] (inactive) |
| CCc1nnc(NC(=O)CSc2nnnn2-c2cccc(C(C)=O)c2)s1 | inactive |  |
| CN(C)c1nc(N)nc(CSc2nnnn2-c2cccc3ccccc23)n1 | 7.94 µM (active) |  |
| N/C(=N\S(=O)(=O)c1ccc(Cl)cc1)N1CCOCC1 | inactive |  |
| COc1ccc(/C=C/C(=O)Nc2cccnc2)cc1OC | inactive |  |
| Cc1ccc(C)c(NC(=O)C2CCCN2C(=O)OC(C)(C)C)c1 (stereo not given) | inactive |  |
| Cc1cc(C(=O)N/N=C/c2ccccc2[N+](=O)[O-])c(C)o1 | inactive |  |
| CCOC(=O)c1ccc(NC(=S)Nc2cc(C)cc(C)n2)cc1 | inactive |  |
| COc1ccc(C2=NN(c3nc4ccccc4s3)C(=O)C2)cc1 | inactive |  |
| Cc1cc(C)nc(N(C#N)CC(=O)Nc2ccccc2)n1 | 15.8 µM (active) |  |
| C=CCN(c1ccc(Cl)cc1)S(=O)(=O)c1cccc(C(=O)OCC(=O)N(C)C)c1 | inactive |  |
| COc1ccc(OCC(=O)N2CCOCC2)cc1 | inactive |  |
| O=C(C1CCCO1)N(c1ccc(F)cc1)C1C=CS(=O)(=O)C1 (stereo not given) | inactive |  |
| COc1cccc(Cn2c(=O)c(C)nc3cnc(Oc4ccccc4)nc32)c1 | inactive |  |

| Compound | Potency | activity, negative = inhibition |
| --- | --- | --- |
| CCOc1cccc(-n2nnnc2-c2ccc(OC)cc2)c1 | 25.1 µM (active) |  |
| CN(C)CCSc1nc(N)c2c3c(sc2n1)COC(C)(C)C3 | inactive |  |
| Cc1nn(-c2ccccc2)c2c1C(c1cccc([N+](=O)[O-])c1)N(c1ccccc1)C(=O)N2 (stereo not given) | inactive |  |
| CCC(=O)Nc1cc(C(F)(F)F)ccc1N1CCCC1 | inactive |  |
| CCOc1ccc(Br)cc1S(=O)(=O)N1CCC(C(=O)O)CC1 | inactive |  |
| CC(C)(C)c1ccc(/C=C2\Oc3c(ccc(O)c3CN3CCN(CCO)CC3)C2=O)cc1 | inactive |  |
| COC(=O)c1ccc(/C=N/OCC(=O)Nc2cc(F)ccc2F)cc1 | inactive |  |
| CC(C)CNC(=O)/C=C/C(=O)O | inactive |  |
| O=C(N1CCCCC1)N1CCN(C(=O)N2CCCCC2)CC1 | inactive |  |
| COC(=O)c1cccc([N+](=O)[O-])c1CS(=O)(=O)c1ccc(C)cc1 | inactive |  |
| CC(=O)Nc1ccc(NC(=O)COc2ccc(S(=O)(=O)NC(C)c3ccccc3)cc2)cc1 (stereo not given) | inactive |  |
| Clc1ccc(N/N=C/c2cccs2)nn1 | inactive |  |
| C=CCN1C(=O)C(O)(CC(=O)c2ccccn2)c2ccccc21 (stereo not given) | 0.355 µM (active) |  |
| CCOC(=O)C1(C)NC(c2ccco2)C2C(=O)N(c3ccccc3)C(=O)C21 (stereo not given) | inactive |  |
| CC(C)=C1SC(N2CCN(c3cccc(C)c3)CC2)=NC1=O | inactive |  |
| Cc1cc(/C=N/n2cnnc2)c(C)n1-c1cccc(C(=O)O)c1 | inactive |  |
| CCOC(=O)c1csc(NC(=O)Nc2cccc(OC)c2)n1 | inactive |  |
| CCOC(=O)c1ccc(N2C(=O)CC(Sc3nc(O)c(CC)c(=O)[nH]3)C2=O)cc1 (stereo not given) | 10 µM (active) |  |
| O=C1C(c2[nH]c3ccccc3c2O)=Nc2ccccc21 | 15.8 µM (active) |  |
| Cn1c(SCc2c(F)cccc2Cl)nnc1-c1cnccn1 | 12.6 µM (active) |  |
| O=C(CSC(=S)N1CCOCC1)c1ccccc1 | inactive |  |
| CC(C)(C)OC(=O)NCCCCC1=CC2=CC(=O)C(C)(OC(=O)c3cccs3)C(=O)C2=CO1 (stereo not given) | inactive |  |
